Bioassay records deposited in PubChem by National Center for Advancing Translational Sciences (NCATS).
Compounds with a hit are over-represented: about 4.7% of the library has one in this group of screens.
FH mod: Identification of activators of human fumarate hydratase by quantitative high-throughput screening; 0.22% of 54,000 active; Fumarate hydratase, mitochondrial (Homo sapiens), P07954; FH coupled MDH/diaphorase resazurin fluorescence, 15 min; Potency, µM (series often up to 79.9 µM), for the others: at the top dose activity change, negative = inhibition, actives largely listed as inhibitors; also: potency is read from the fitted curve at half-maximal effect; % is scaled to controls: 0 for no effect and ±100 for the full control effect; the screen sought activators but most active calls are inhibition curves; nearly all actives have a fitted effect of over 45% in size
Target sequence (P07954 whole entry, looked up): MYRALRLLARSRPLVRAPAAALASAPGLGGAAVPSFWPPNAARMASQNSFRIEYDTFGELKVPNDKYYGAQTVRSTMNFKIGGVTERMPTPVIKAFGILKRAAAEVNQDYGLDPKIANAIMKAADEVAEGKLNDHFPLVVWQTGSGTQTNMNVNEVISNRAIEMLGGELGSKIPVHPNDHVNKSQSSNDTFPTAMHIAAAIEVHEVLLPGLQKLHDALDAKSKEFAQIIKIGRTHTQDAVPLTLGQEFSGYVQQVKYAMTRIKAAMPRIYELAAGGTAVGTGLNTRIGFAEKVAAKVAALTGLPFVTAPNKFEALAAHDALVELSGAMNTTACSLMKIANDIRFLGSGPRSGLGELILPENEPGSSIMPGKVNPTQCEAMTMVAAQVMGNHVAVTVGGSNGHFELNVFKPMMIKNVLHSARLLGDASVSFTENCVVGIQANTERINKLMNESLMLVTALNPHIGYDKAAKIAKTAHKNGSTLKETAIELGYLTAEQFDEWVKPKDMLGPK
DRV1 agonist: GPR32 (DRV1) agonism, beta-arrestin recruitment; O75388; CHO-K1 GPR32 beta-arrestin PathHunter luminescence, 90 min; zero percent set by DMSO-only wells; activation, % at 76.9 µM; 2.5% of 48,000 active;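 active = activation of at least 60% and not above a set upper limit, about 1 call in 100 departs from these limits; inconclusive = activation of 40% to 60%, or above that upper limit; inactive = activation under 40%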; also: 0% is about no effect
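Luminescent readout of beta-Gal complementation quantifies ligand-induced beta-arrestin association with GPR32 in CHO-K1 cells; 90 min compound incubation at 37 °C, detection 1 h at room temperature.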
HTT-AS act: activators of huntingtin-antisense promoter activity; AID 1508624; 0.24% of 48,000 active; HEK293 HTT-AS promoter firefly luciferase reporter, 24 h; response scale: percent change from vehicle, -100% = no light; Potency, µM (doses to about 57.5 µM), for inactives: at the highest dose activity change, positive = activation, actives largely listed as activators; also: potency is read from the fitted curve at half-maximal effect; nearly all actives have a fitted effect of over 55% in size
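Quantitative HTS used concentration series of up to 57.5 uM final on HEK293 luciferase reporter cells, 24 h at 37 degrees C. Readout was Dual-Glo firefly luminescence.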
NTMT1 inhibitor: inhibitors of human N-terminal methyltransferase NTMT1; NTMT1 MTase-Glo SAH luminescence, purified enzyme; AID 1645870; Q9BV86; 2.5% of 59,000 active; Potency, µM (series often up to 114 µM), without a hit: at the highest dose activity change, negative = inhibition, usual class: inhibitors;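 also: potency is read from the fitted curve at half-maximal effect; plate controls were DMSO vehicle for no effect and no enzyme for full effect; nearly all actives have a fitted effect of over 65% in size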
Target sequence (Q9BV86 whole entry, looked up): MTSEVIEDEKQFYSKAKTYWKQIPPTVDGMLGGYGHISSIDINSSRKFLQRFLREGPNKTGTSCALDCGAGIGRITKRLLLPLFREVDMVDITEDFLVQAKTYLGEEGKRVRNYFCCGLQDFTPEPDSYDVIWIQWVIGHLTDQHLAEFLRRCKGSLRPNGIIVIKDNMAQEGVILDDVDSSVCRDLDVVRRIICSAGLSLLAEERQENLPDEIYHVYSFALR
HTT prom inh: inhibits huntingtin promoter activity; HEK293 HTT promoter firefly luciferase reporter, 24 h; Potency, µM (titrated, usually from 57.5 µM), inactives show at the highest dose activity change, negative = inhibition, actives largely listed as inhibitors; 0.93% of 48,000 active; also: potency is read from the fitted curve at half-maximal effect; nearly all actives have a fitted effect of over 50% in size
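HEK293 cells carrying firefly luciferase reporters were seeded at 2,500 per well in Opti-MEM and cultured for 24 h. They were then treated with compounds at up to 57.5 uM final for 24 h at 37 degrees C before Dual-Glo luminescence readout.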
GALC G270D act: raises human GALC G270D mutant activity in cells. P54803. 145M-Twi-hGALC-G270D cells, HMU-beta-Gal fluorescence, 48 h. Potency, µM (doses to about 57.5 µM), actives largely listed as activators. 0.1% of 45,000 active. AID 1159614; also: potency is read from the fitted curve at half-maximal effect; 0% is about no effect; nearly all actives have a fitted effect of over 65% in size
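qHTS, 1536-well; 145M-Twi-hGALC-G270D cells (WT line also made) in DMEM/F12 + 10% FBS; compound incubation on live cells; HMU-β-gal 0.1 mM final, pH 5.2, NaTC; carbonate stop; fluorescence increase = enhanced residual activity.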
Numbers without * were called inactive; i = inactive; ? = inconclusive; . = no result given; ! = repeats disagree; [ ] = dose if it differs, or a comment. Unless noted, calls follow the shape of the dose curve; as a rule, active = well fitted curve in the direction sought with a large enough effect; inconclusive = small, poorly fitted or top-dose-only effect, or another doubt; inactive = no such curve, though single readings can be large; an effect the other way counts as inactive or inconclusive.

SMILES	FH mod	DRV1 agonist	HTT-AS act	NTMT1 inhibitor	HTT prom inh	GALC G270D act
COc1cc(CN2CCc3nc(Nc4ccc5c(c4)OCCO5)ncc3C2)cc(OC)c1OC	0%	97*	?	7%	12%	i
Cc1ccc(Cn2c(SCc3ccc(C(=O)N4CCCCCC4)cc3)nc3ccncc32)cc1	-4%	-6	-46%	-5%	32µM*	i
O=C1CC[C@H](N2Cc3c(OCc4ccc(CN5CCOCC5)cc4)cccc3C2=O)C(=O)N1	.	.	.	3%	.	.
CN(C)c1ccc(/C=C(\C#N)c2nc3ccccc3c(=O)[nH]2)cc1	-3%	-4	?	35µM*	78%	i
O=C(Cn1nc(-c2cccnc2)ccc1=O)NCCc1ccccc1	.	.	.	9%	.	.
CC1=C(C(=O)Nc2nccs2)C(c2ccccc2Br)N=C(Nc2nc3ccccc3o2)N1 (stereo not given)	.	.	.	16%	.	.
COCCOc1ccc2c(c1)ncn2-c1ccc2cccc(N3CCC(N)CC3)c2n1	-1%	.	-3%	35µM*!	?	.
COc1ccc(OC)c(-n2cnc3cc(C(=O)NC4CCCC4)ccc32)c1	13%	0	-11%	4%	-14%	i
Cc1ccc(-c2ccnn(CC(=O)N(C)C(C)c3ccco3)c2=O)cc1 (stereo not given)	.	.	.	0%	.	.
O=C(Nc1ccc(F)c(C(F)(F)F)c1)Nc1ccc(-c2ccncc2)s1	.	.	.	0%[57.5 µM]	.	.
c1ccc(CNc2nc3ccccc3c3nc(-c4ccccc4)nn23)cc1	-14%	-8	-3%	-8%	1%	i
CCn1c(=O)cc(SCC(=O)Nc2ccc(C)c(F)c2)c2ccccc21	10%	46	0%	4%	?	i
CCOC(=O)c1[nH]c(C)c(C(=O)NCc2ccc(F)cc2)c1C	7%	11	0%	-2%	-37%	i
O=c1c2sc3ccccc3c2n(Cc2ccccc2)c(=O)n1Cc1ccccc1	-22%	-3	-9%	4%	-12%	i
O=c1c2ccccc2nc2sc(Nc3cccc(N4CCNCC4)c3)nn12	.	.	.	50µM*!	.	.
C=CC(=O)Nc1cccc(CN2C(=O)N(c3c(Cl)c(OC)cc(OC)c3Cl)Cc3cnc(NCCCCN(CC)CC)nc32)c1	-1%	.	.	1%[57.5 µM]	.	.
C[C@@H]1CC[C@]2(C(=O)O)CC[C@]3(C)C(=CCC4[C@]5(C)C(CC[C@]43C)C(C)(C)[C@@H](O)[C@H](O)[C@@H]5O)C2[C@]1(C)O (stereo not given in full)	0%[53.3 µM]	.	.	-11%[29.8 µM]	.	.
Cc1ccc2nc3sc(C(=O)NC4CCCC4)cc3cc2c1	.	.	.	1%[57.5 µM]	.	.
Cc1cc2ccccc2n1CCNC(=O)c1cccc(Cl)c1	-17%	116*	-17%	0%	-21%	i
Cc1ccc(NS(=O)(=O)c2ccc3c(c2)C2C=CCC2C(c2ccc(C(=O)O)cc2)N3)cc1C (stereo not given)	.	.	.	25µM*	.	.
O=C(Cc1ccc(Cl)c(Cl)c1)Nc1ccc([S+](=O)([O-])Nc2nnc(-c3ccccn3)s2)cc1	.	.	.	79µM*	.	.
COc1ccc2cc3cc(C(=O)Nc4ccccc4C)oc3nc2c1	-2%	98*	-4%	0%	-18%	i
CC(=O)N[C@H](Cc1c[nH]c2ccccc12)C(=O)OCc1cc(C(F)(F)F)cc(C(F)(F)F)c1	-15%	.	.	?	.	.
CCN(CCCNC(=O)CSc1cc(=O)n(CC)c2ccccc12)c1cccc(C)c1	?	75*	-26%	?	?	i
COc1cc2nc(N3CCN(C(=O)c4ccco4)CC3)nc(N)c2cc1OC	?	?	-24%	1%	?	i
SMILES	FH mod	DRV1 agonist	HTT-AS act	NTMT1 inhibitor	HTT prom inh	GALC G270D act
CC(C)c1ccc(C2CC(=O)Nc3cc4c(cc32)OCCO4)cc1 (stereo not given)	?	29	-43%	2%	?	i
CCCCCCc1cccc(NC(=O)[C@H](N)CCP(=O)(O)O)c1	-1%[20.6 µM]	.	.	1%[12.6 µM]	.	.
COc1ccc(Br)cc1S(=O)(=O)NC(=O)/C=C/c1ccccc1Cc1ccc2ccccc2c1	20µM*	.	.	.	.	.
COc1cccc(CNc2ccc(S(=O)(=O)Nc3ccc(C4CCNCC4)cc3)cc2)c1O	.	.	.	40µM*	.	.
CCc1nn2c(=O)cc(COC(=O)c3ccccc3)nc2s1	-5%	-50	4µM*	-4%	43%	i
COc1cc(NC(=O)C2CCCN(S(=O)(=O)c3ccc4c(c3)CCCC(=O)N4)C2)cc(OC)c1 (stereo not given)	-18%	-3	-15%	7%	-19%	i
O=S(=O)(NCc1ccc(Cl)cc1)c1ccc2[nH]c3c(c2c1)CCCC3	?	77*	-36%	?	-7%	i
N#Cc1c(-c2cccs2)no[n+]1[O-]	.	.	.	8%	.	.
OC[C@H]1O[C@@H](n2cnc3c(=S)nc[nH]c32)[C@H](O)[C@@H]1O	4%[53.3 µM]	-87	-57%	5.6µM*	?	i
CC1=C(C(N)=O)C(c2cccc(O)c2)n2ncnc2N1 (stereo not given)	1%	61*	-3%	5%	-5%	i
Cc1ccc(CNS(=O)(=O)c2ccc3c(c2)CCN3S(C)(=O)=O)cc1	-24%	14	-15%	50µM*	-29%	i
CS(=O)(=O)N(CC(=O)Nc1ccc(Br)cc1)c1ccccc1Br	-19%	61*	-18%	7%	-21%	i
COC(=O)[C@H](O)[C@H]1C(C)(C)[C@H](OC(C)=O)[C@@]2(O)C(=O)[C@]1(C)C1CC[C@]3(C)C(CC(=O)O[C@H]3c3ccoc3)[C@]13O[C@@H]32 (stereo not given in full)	?	.	.	8%[29.8 µM]	.	.
Nc1c(C(=O)Nc2cccc(Cl)c2)sc2nc3c(cc12)CN(Cc1ccccc1)CC3	-5%	61*	1%	11%	-23%	i
COc1cccc(CN2CCc3nc(Nc4ccc5c(c4)OCCO5)ncc3C2)c1OC	-20%	86*	-8%	5%	?	i
